In PubChem BioAssay AID463173 (ICCB-Longwood Screening Facility, Harvard Medical School, 2010):
“And” between values parts separate entries of the source, which are not always exact repeats. Equal entries are not always repeated. The campaign covered roughly 52,000 compounds. About 4,300 (8.3%) were called active. Cut-off read from the data, not from the text of the source: active = survival mostly below about 52% (no sharp cut-off); inactive = mostly above about 56%. Many of the other results were omitted from the sample, so actives are more common in it than they were. Some structures have more than one record in an assay (separate samples or runs), and their calls can disagree.

test system: DeltatarO mutant; experiment: growth inhibition of S. aureus wild type versus tarO mutant, primary screen, teichoic acid synthesis inhibitors, RN4220, OD600 (AID 463173); conditions: OD600, 18 h, stronger effect = lower value, screened at 18.75 µg/mL (by protocol)

Row | Compound | survival
1 | Cc1ccc(CCNC(=O)c2ccc3c(c2)nc2n3CCOC2)cc1 | 86% (inactive)
2 | COc1cc(NC(=O)N(Cc2ccco2)C2CCN(C(C)=O)CC2)cc(OC)c1OC | 134% (inactive)
3 | CS(=O)(=O)c1oc(-c2ccc(F)cc2)nc1S(=O)(=O)c1ccc(Cl)cc1 | -5% (active)
4 | COc1ccc2c(c1)CC(NC(=O)Nc1ccc(Br)c(C)c1)CO2 (configuration not stated) | 75% (inactive)
5 | CC(C)CSc1oc(-c2ccco2)nc1S(=O)(=O)c1ccc(Br)cc1 | 33% (active)
6 | CN(CCCNC(=O)c1cc2c(Cl)nc3ccccc3c2s1)Cc1ccccc1 | 55% (inactive)
7 | CC(C)NC(=O)Cc1ccc(Br)cc1 | 80% (inactive)
8 | Cc1ccc2oc(-c3cccc(NC(=O)Cc4ccc(Cl)cc4)c3)nc2c1 | 72% (inactive)
9 | Cc1cccc(-n2ncc(C(=O)N3CCN(C(=O)c4ccco4)CC3)c2C2CCN(C(=O)OC(C)(C)C)CC2)c1 | 62% (inactive)
10 | Cc1sc(-c2cc3c([nH]c2=O)CC(c2ccccc2)CC3=O)nc1-c1ccc(Cl)cc1 (configuration not stated) | 73% (inactive)
11 | Cc1nn(-c2ccccc2)c(=O)c2ccccc12 | 92% (inactive)
12 | Fc1ccccc1C(NCCc1ccc(Cl)cc1)c1nnc(-c2ccccc2)o1 (configuration not stated) | -9% (active)
13 | O=C(c1cccn1-c1nnc(N2CCCC2)s1)N1CCN(c2ccc(Cl)cc2)CC1 | 63% (inactive)
14 | COC(=O)c1ccccc1NC(=O)C1=C(C)C(=O)OC12CCC(C)CC2 (configuration not stated) | -23% (active)
15 | Cc1ccc(-n2nnnc2CNC(=O)C(C)(C)C)cc1C | 46% (active)
16 | O=C(CSc1ncc2c(n1)-c1cc(Cl)ccc1N(Cc1ccccc1)S2(=O)=O)NCc1ccccc1 | 89% (inactive)
17 | Cc1ccc(CNS(=O)(=O)c2ccc3c(c2)CCN3S(C)(=O)=O)cc1 | 94% (inactive)
18 | CC(=O)c1ccc(NC(=O)CCc2c(C)nc3cc(-c4ccc(Cl)cc4)nn3c2C)cc1 | 47% (inactive)
19 | COc1ccc(-c2cc(C(=O)NCc3ccc(F)cc3)c3c(-c4ccc(F)cc4)[nH]nc3n2)cc1OC | 72% (inactive)
20 | CCOc1ccccc1C(=O)Nc1ccccc1 | 65% (inactive)
21 | CCCCCn1c(CNC(=O)c2ccccc2)nc2ccccc21 | 67% (inactive)
22 | O=C(CNCc1ccccc1F)Nc1ccc(N2CCCC2)cc1 | 102% (inactive)
23 | Cc1cccc(Nc2nc(-c3ccccc3)nc3ccccc23)c1 | 1% (active)

Row | Compound | survival
24 | CCc1ccc(C(=O)c2cn(CC(=O)Nc3cc(OC)cc(OC)c3)c3ccc(CC)cc3c2=O)cc1 | 84% (inactive)
25 | CCOc1ccc(N2CC(c3nc4ccccc4n3CCOc3ccc(OC)cc3)CC2=O)cc1 (configuration not stated) | 47% (active)
26 | CCOc1ccc(N(CC(=O)Nc2ccc3c(c2)OCO3)S(=O)(=O)c2ccccc2)cc1 | 87% (inactive)
27 | CCOc1ccc(NC(=O)c2cc(S(=O)(=O)N3CCC(C)CC3)cn2C)cc1 | 112% (inactive)
28 | CCN(CC)CCCNC(=O)CCc1c(C)n(CC)c2cc(-c3ccccc3OC)nn2c1=O | 92% (inactive)
29 | COc1ccc(CNC(=O)CN2C(=O)CSc3ccc(S(=O)(=O)N4CCOCC4)cc32)c(OC)c1 | 91% (inactive)
30 | Cn1c2ccccc2c2nnc(SCC(N)=O)nc21 | 76% (inactive)
31 | Cc1cccc(C(c2sc3nc(-c4ccco4)nn3c2O)N2CCN(c3ccccc3)CC2)c1 (configuration not stated) | 76% (inactive)
32 | COc1ccc(-n2nnc(C(=O)Nc3ccccc3F)c2N)cc1 | 68% (inactive)
33 | CCc1nc2ccc(C(=O)NCCc3ccc(OC)cc3OC)cc2nc1CC | 68% (inactive)
34 | CCN(c1ccc(OC)cc1)S(=O)(=O)c1nnc(NC(=O)COc2ccc(F)cc2)s1 | 70% (inactive)
35 | CCOC(=O)C(C)ON1C(=O)c2ccccc2C1=O (configuration not stated) | 86% (inactive)
36 | Cc1ccc2c(c1)C(=O)OC(C(=O)Nc1ccc(C(=O)O)cc1)C2 (configuration not stated) | 65% (inactive)
37 | COc1ccccc1N1CCN(C(=O)CCn2cnc3onc(-c4ccc(F)cc4)c3c2=O)CC1 | 66% (inactive)
38 | COc1ccc(-n2nc(C(=O)N3CCN(c4cccc(C)c4)C(C)C3)c3c4ccccc4n(C)c3c2=O)cc1 (configuration not stated) | 76% (inactive)
39 | O=C(O)CCC(=O)N1CCN(Cc2ccc3c(c2)OCO3)CC1 | 75% (inactive)
40 | Cc1ccc(-c2cc(C(=O)Oc3ccc(C#N)cc3)no2)cc1C | 50% (inactive)
41 | O=C(Cn1cc(C(=O)c2ccco2)c2ccccc21)Nc1ccccc1 | 41% (active) and 47% (inactive)
42 | CCOc1ccccc1NC(=O)CSc1nc2c(c(=O)[nH]1)CCC2 | 101% (inactive)
43 | CCCCN(CCCC)CCNC(=O)c1cn(CC)c2ccc(S(=O)(=O)N(C)C3CCCCC3)cc2c1=O | 144% (inactive)
44 | CCS(=O)(=O)N1CCC(n2c(C(F)(F)F)nc3cccnc32)CC1 | 76% (inactive)
45 | Cc1nc2c(C(=O)NCCc3ccccc3)c[nH]n2c(=O)c1Cc1ccc(F)cc1Cl | -16% (active)
46 | COc1cccc(N2CC(NC(=O)c3cccc(OC)c3OC)CC2=O)c1 (configuration not stated) | 115% (inactive)

Row | Compound | survival
47 | COc1cc(-c2nc3sccn3c2Nc2cccc(C)c2)ccc1O | 54% (inactive)
48 | COC(=O)c1ccccc1NC(=O)c1ncoc1-c1ccco1 | 62% (inactive)
49 | COc1ccc(-c2nc(SCC(=O)NC3CCCC3)c(-c3ccc(OC)cc3)[nH]2)cc1 | 71% (inactive)
50 | COc1cc(OC)c(NC(=O)c2ccc(-n3cnc4cccnc43)cc2)cc1Cl | 52% (active)
51 | COc1ccccc1CNC(=O)c1cc2c(s1)-c1ccccc1OC2 | 61% (inactive)
52 | CCN(CCCNC(=O)c1ccc(Sc2ccc(Cl)cc2)c(NC(C)=O)c1)c1cccc(C)c1 | 89% (inactive)
53 | N#CCCCN1C(=O)C(=C(C#N)C#N)c2ccccc21 | 75% (inactive)
54 | COc1ccc(N2CCN(C(=O)c3ccc4c(c3)N(Cc3ccc(F)cc3)C(=O)c3ccccc3S4=O)CC2)cc1 (configuration not stated) | 116% (inactive)
55 | CN(C)c1ccc(C(CNS(=O)(=O)c2ccc(F)cc2)N2CCc3ccccc32)cc1 (configuration not stated) | 32% (active)
56 | CCc1cccc(NC(=O)CN2C(=O)COc3ccc(S(=O)(=O)Nc4ccccc4)cc32)c1 | 82% (inactive)
57 | O=C(NCc1ccc(F)cc1)c1c(O)nc2ccccn2c1=O | 44% (active)
58 | COC(=O)COc1ccc(C2C(C(=O)OC)=C(C)NC3=C2C(=O)c2ccccc23)cc1OC (configuration not stated) | 29% (active)
59 | CCCc1nnc(NC(=O)c2cc(=O)c3cc(Cl)ccc3o2)s1 | 43% (active)
60 | CCOC(=O)c1cc(C)n(CC2CCC(C(=O)Nc3ccccc3OC)CC2)c1C (configuration not stated) | 107% (inactive)
61 | Cc1ccc(CN2C(=O)C3(c4ccccc42)N(c2cccc(F)c2)C(=O)CS3(=O)=O)cc1 (configuration not stated) | 75% (inactive)
62 | CSCCC(NS(=O)(=O)c1cccs1)C(=O)Nc1ccc(C)c(Cl)c1 (configuration not stated) | 74% (inactive)
63 | CCOC(=O)c1ccccc1NC(=O)N(C)CCc1c(C)nn(CC)c1C | 78% (inactive)
64 | O=C(NCCN1CCCCC1)Nc1c[nH]c2c(Cl)cccc2c1=O | 102% (inactive)
65 | CC(=O)c1cccc(-n2c(CCC(=O)O)ccc2-c2ccccc2)c1 | 74% (inactive)
66 | Cn1c(=O)c(=O)n(C)c2cc(N3CCOCC3)c(NS(=O)(=O)c3ccc(F)c(Cl)c3)cc21 | 67% (inactive)
67 | COc1ccc(Cn2c(=O)c3oc4ccccc4c3n(Cc3ccccc3)c2=O)cc1 | 82% (inactive)
68 | COc1ccc(CNC(=O)C(C(C)C)N2Cc3ccccc3C2=O)cc1 (configuration not stated) | -5% (active)
69 | CSc1nc(NC(C)=O)nc(C)c1Br | 103% (inactive)

Row | Compound | survival
70 | COc1ccc(Br)cc1CNC(=O)c1cc(=O)[nH]c2ccc(S(=O)(=O)N3CCCCC3)cc12 | 84% (inactive)
71 | COC(=O)c1cc2sc(Cl)cc2n1Cc1nc(-c2ccc(OC)cc2)oc1C | 72% (inactive)
72 | Cc1ccc(C)c(N2CCN(C(=O)c3cc(C)nc4c3c(C)nn4-c3ccccc3)CC2)c1 | 126% (inactive)
73 | COC(=O)c1c(NC(=O)CCCOc2ccc(C(C)(C)C)cc2)sc2c1C(C(=O)OC)CC2 (configuration not stated) | 3% (active)
74 | Cn1nc(C(=O)N2CCN(c3ccccc3F)CC2)c2c1-c1ccccc1SC2 | 32% (active)
75 | CC(C)NC(=O)CSc1nc2ccccc2n1CC(=O)NC(C)C | 96% (inactive)
76 | COc1ccc2cc(C#N)c(N3CCCN(C(=O)/C=C/C(=O)O)CC3)nc2c1 | 105% (inactive)
77 | CN(C)CCN(C(=O)c1ccco1)c1nc2c(F)cc(F)cc2s1 | 72% (inactive)
78 | COc1cccc(C(C(=O)NC2CCCCC2)N(C(=O)c2ccccn2)c2cccnc2)c1 (configuration not stated) | 81% (inactive)
79 | CCOC(=O)c1sc(N/C=C(\C#N)c2nc3cc(Cl)ccc3o2)c(C#N)c1C | 81% (inactive)
80 | O=C(Nc1c(C(=O)Nc2ccccc2F)oc2ccccc12)c1cc2ccccc2o1 | 37% (active)
81 | CC1CCN(c2nnc(-n3cccc3CNc3cccc(F)c3)s2)CC1 | 93% (inactive)
82 | COc1ccc(CC(=O)N(Cc2nc(-c3ccc(C)cc3)no2)C(C)C)cc1 | 31% (active)
83 | CCOC(=O)c1cccc(NC(=O)N2CC(CC)Oc3ccccc32)c1 (configuration not stated) | 54% (inactive)
84 | O=C1CCC(=O)N1c1ccccc1 | 98% (inactive)
85 | COc1ccc(NC(=O)CCn2c(=O)c3cccn3c3cccnc32)c(OC)c1 | 103% (inactive)
86 | COc1ccc2c(c1)CC(C(=O)NCCCN1CCN(c3ccccc3F)CC1)CO2 (configuration not stated) | 87% (inactive)
87 | CCCCCSc1nnc2c(n1)OC(CC)Nc1ccc(Br)cc1-2 (configuration not stated) | 63% (inactive)
88 | Clc1ccc(-c2nnn3c2nc(NC2CCCCC2)c2ccccc23)cc1 | 17% (active)
89 | N#Cc1ccccc1NC(=O)C(=O)NCCc1csc(-c2ccc(C(F)(F)F)cc2)n1 | 85% (inactive)
90 | Cc1cccc(OCC(=O)Nc2cccc(OCc3cc(=O)n4cccc(C)c4n3)c2)c1 | 109% (inactive)
91 | CN(C)c1ccc(C(CNS(=O)(=O)c2ccc(F)cc2F)N2CCOCC2)cc1 (configuration not stated) | 69% (inactive)
92 | COC(=O)c1ccccc1NC(=O)C1(c2cccs2)CCOCC1 | 83% (inactive)
